This is part of a sample that, as a whole, favours compounds with a hit. Of some 83,000 tested, about 20% had one in any assay.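 48-hour exposure, single concentration, 96-well plates; percent growth endpoint where 0 means no net growth. Active: below 10.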 A number with no mark means an inactive call. Calls of active or inactive are those of the source.

Test systems include NCI-H23 lung; NCI-H226 lung; NCI-H322M lung; HOP-62 NSCLC; NCI-H460 lung; HOP-92 NSCLC; NCI-H522 lung; A549/ATCC NSCLC; 786-0 renal; COLO 205 colon; DU-145 prostate; K-562 leukemia; MALME-3M melanoma; MDA-MB-231 breast; RXF 393 renal; SF-268 CNS; SF-295 CNS; SF-539 CNS; UACC-257 melanoma; M14 melanoma.
Common to all, as to experiment: NCI-60 one-dose screen, 48 h (100 = growth as untreated, 0 = no growth, -100 = all killed)
What all share (settings): 10 µM unless noted

`CCN(CC)CCCCCNc1cc(OC(=O)c2ccc(Cl)cc2)cc2cccnc12`: the growth in the assay with NCI-H23 lung was 93.9%; in the assay with NCI-H226 lung, 105%; with NCI-H322M lung it was 106%; in the assay on HOP-62 NSCLC it was 95.8%; with NCI-H460 lung, 110%; in the assay with HOP-92 NSCLC, 38.2%. Further, the growth in the assay on NCI-H522 lung is 24.4%; in the assay on A549/ATCC NSCLC, 95.3%; with 786-0 renal, 106%; in the assay with COLO 205 colon it was 33.9%; in the assay on DU-145 prostate, 114%; in the assay with K-562 leukemia, 75.3%. In addition, the growth with MALME-3M melanoma was 61%; in the assay on MDA-MB-231 breast it was 85.8%; in the assay with RXF 393 renal it was 98.9%; with SF-268 CNS it was 114%; in the assay on SF-295 CNS, 120%; with SF-539 CNS it was 104%. Also, the growth was 95.9% with UACC-257 melanoma and 102% in the assay on M14 melanoma.

Turning to `COc1ccc(-c2cc(-c3cc(OC)c(OC)c(OC)c3)c(C#N)c(=O)n2CCCCC(=O)NO)cc1`, the growth is 67.4% with NCI-H23 lung; 82.3% in the assay on NCI-H226 lung; 75.1% with NCI-H322M lung; 65% in the assay on HOP-62 NSCLC; 55.3% in the assay with NCI-H460 lung; 51.9% in the assay on HOP-92 NSCLC. Also, the growth was 54.6% in the assay with NCI-H522 lung; 71.9% with A549/ATCC NSCLC; 83.7% in the assay on 786-0 renal; 84.3% with COLO 205 colon; 64.1% in the assay with DU-145 prostate; 32.6% in the assay on K-562 leukemia. The growth with MALME-3M melanoma was 33.1%; in the assay with MDA-MB-231 breast it was 55.6%; in the assay on RXF 393 renal, 53.1%; with SF-268 CNS, 87.9%; with SF-295 CNS, 78.7%; in the assay on SF-539 CNS, 57.7%. Moreover, the results for the growth with UACC-257 melanoma and in the assay with M14 melanoma were 71.7% and 56.9%, respectively.

As for `CN1C(=O)/C(=C\c2nc([P+](c3ccccc3)(c3ccccc3)c3ccccc3)c(N3CCOCC3)o2)SC1=S`, the growth was 81.6% in the assay with NCI-H23 lung; 106% in the assay with NCI-H226 lung; 91.2% with NCI-H322M lung; 97.9% with HOP-62 NSCLC; 97.6% in the assay with NCI-H460 lung; -33.6% (active) in the assay with HOP-92 NSCLC. The growth in the assay with NCI-H522 lung is 93.6%; in the assay on A549/ATCC NSCLC, 86.1%; with 786-0 renal it was 97.5%; in the assay on COLO 205 colon, 88.1%; in the assay with DU-145 prostate, 100%; with K-562 leukemia it was 17.2%. Moreover, the growth in the assay on MALME-3M melanoma is -10.8% (active); with MDA-MB-231 breast, 54.8%; in the assay on RXF 393 renal it was 98.1%; in the assay on SF-268 CNS it was 97.3%; in the assay with SF-295 CNS, 103%; in the assay with SF-539 CNS, 63%. For the same compound, the results for the growth with UACC-257 melanoma and in the assay with M14 melanoma were 61.1% and 47%, respectively.

For the compound `COC(=O)[C@@H](CCCCNC(=O)[C@]12CCC(C)(C)C[C@@H]1C1=CC[C@@H]3[C@@]4(C)C/C(=C/c5ccco5)C(=O)C(C)(C)[C@@H]4CC[C@@]3(C)[C@]1(C)CC2)NC(=O)[C@]12CCC(C)(C)C[C@@H]1C1=CC[C@@H]3[C@@]4(C)C/C(=C/c5ccco5)C(=O)C(C)(C)[C@@H]4CC[C@@]3(C)[C@]1(C)CC2`, the growth with NCI-H23 lung was 106%; in the assay with NCI-H226 lung, 103%; in the assay with NCI-H322M lung, 93.9%; in the assay on HOP-62 NSCLC, 104%; in the assay on NCI-H460 lung, 107%; with HOP-92 NSCLC, 114%. Moreover, the growth with NCI-H522 lung was 94.1%; with A549/ATCC NSCLC, 100%; in the assay with 786-0 renal, 104%; in the assay on COLO 205 colon it was 120%; in the assay with DU-145 prostate, 115%; in the assay with K-562 leukemia, 95.8%. Also, the growth in the assay with MALME-3M melanoma was 102%; in the assay with MDA-MB-231 breast, 92.4%; in the assay on RXF 393 renal, 119%; in the assay with SF-268 CNS, 104%; with SF-295 CNS, 101%; in the assay on SF-539 CNS, 97.1%. For the same compound, the values for the growth in the assay with UACC-257 melanoma and in the assay with M14 melanoma were 100% and 107%, respectively.

Turning to `CCc1ccccc1-n1c(-c2ccc(OC)cc2)cc(-c2ccc(OC)cc2)c(C#N)c1=O`, the growth in the assay on NCI-H23 lung is 73.8%; in the assay with NCI-H226 lung, 95.9%; with NCI-H322M lung, 82.2%; with HOP-62 NSCLC, 67.5%; in the assay with NCI-H460 lung it was 85.5%; in the assay on HOP-92 NSCLC, 5.54% (active). The growth with NCI-H522 lung was 73.8%; with A549/ATCC NSCLC, 100%; in the assay on 786-0 renal, 33.7%; with COLO 205 colon, 132%; in the assay on DU-145 prostate, 98.6%; in the assay on K-562 leukemia, 108%. In addition, the growth in the assay on MALME-3M melanoma was 99.6%; in the assay on MDA-MB-231 breast it was 62%; in the assay on RXF 393 renal it was 32.2%; with SF-268 CNS, 51.9%; in the assay with SF-295 CNS, 55.1%; with SF-539 CNS, 23%. The growth in the assay on UACC-257 melanoma is 111%; in the assay with M14 melanoma, 100%.

For `CC/C=C\C[C@H](O)C/C=C1/C(=O)C=C[C@@H]1C/C=C\CCCC(=O)N(C)C`, the growth was -27% (active) with NCI-H23 lung; -51.3% (active) in the assay on NCI-H226 lung; 18.3% in the assay with NCI-H322M lung; -40.2% (active) with HOP-62 NSCLC; -26.3% (active) in the assay with NCI-H460 lung; -4.76% (active) in the assay on HOP-92 NSCLC. Further, the growth in the assay on NCI-H522 lung is -88.2% (active); in the assay with A549/ATCC NSCLC it was -35.6% (active); with 786-0 renal, -66.2% (active); in the assay on COLO 205 colon, -58.6% (active); with DU-145 prostate, 16.4%; in the assay with K-562 leukemia, 5.58% (active). The growth with MALME-3M melanoma is 8.29% (active); in the assay on MDA-MB-231 breast, 18.3%; in the assay on RXF 393 renal, -65.1% (active); in the assay on SF-268 CNS, 16.6%; in the assay with SF-295 CNS, -1.42% (active); with SF-539 CNS, 14.7%. For the same compound, the results for the growth in the assay on UACC-257 melanoma and in the assay with M14 melanoma were -9.75% (active) and 5.92% (active), respectively.

Regarding `Cc1ccc(Nc2cc(N)nc(N)n2)cc1Cl`, the growth is 87.6% in the assay with NCI-H23 lung; 93.3% with NCI-H226 lung; 99.8% with NCI-H322M lung; 87.3% in the assay with HOP-62 NSCLC; 103% in the assay on NCI-H460 lung; 83.9% in the assay with HOP-92 NSCLC. In addition, the growth in the assay on NCI-H522 lung is 87%; in the assay with A549/ATCC NSCLC, 83.1%; in the assay with 786-0 renal it was 87.9%; in the assay on COLO 205 colon it was 107%; in the assay on DU-145 prostate, 94%; in the assay on K-562 leukemia it was 74.4%. For the same compound, the growth in the assay with MALME-3M melanoma is 97.7%; with MDA-MB-231 breast, 102%; in the assay with RXF 393 renal, 97.5%; with SF-268 CNS it was 88.7%; in the assay on SF-295 CNS, 92.3%; in the assay with SF-539 CNS it was 96.7%. In addition, the growth was 93.6% with UACC-257 melanoma and 93.5% in the assay on M14 melanoma.

Regarding `O=C(Nc1ccc(Oc2cccc(Cl)c2)c(Cl)c1)c1cnccn1`, the growth in the assay on NCI-H23 lung was 46.1%; in the assay on NCI-H226 lung, 64.1%; with NCI-H322M lung, 47.9%; in the assay with HOP-62 NSCLC, 41%; with NCI-H460 lung it was 15.7%; with HOP-92 NSCLC, 62%. The growth is 12.5% with NCI-H522 lung; 23.9% with A549/ATCC NSCLC; 44.6% with 786-0 renal; 12.3% in the assay on COLO 205 colon; 22.7% in the assay with DU-145 prostate; 13.2% with K-562 leukemia. Moreover, the growth in the assay on MALME-3M melanoma is 53.4%; in the assay on MDA-MB-231 breast it was 31.7%; in the assay with RXF 393 renal, -4.58% (active); in the assay on SF-268 CNS, 54.3%; with SF-295 CNS, 41.2%; with SF-539 CNS it was -35.2% (active). The results for the growth with UACC-257 melanoma and with M14 melanoma were 72.4% and 19.8%, respectively.
